In all, about 2,100 compounds went through this assay and about 1,100 (52%) were called active. Roughly 29% stayed inconclusive and do not appear here. The call rests on the fitted dose curve; in most records, active means well fitted inhibition curve with a large enough effect; inconclusive means small, poorly fitted or top-dose-only effect; inactive means no such curve, though single readings can be large or run the other way. The set was probably picked from earlier hits. The list shows a part of the results.
Each molecule was assayed against DNA dC->dU-editing enzyme APOBEC-3F (Homo sapiens) (UniProt Q8IUX4) (assay: qHTS for inhibitors of Vif-A3F interactions: Cherry picks counterscreen). Conditions: HeLa A3F-eYFP/Vif cells, eYFP fluorescence, 24 h; series mostly up to 46.1 µM.
Procedure, shortened: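 HeLa cells stably expressing A3F-eYFP and Vif, cultured overnight, then treated 24 h at 37 degrees C with compounds at several concentrations; yellow fluorescence (488 nm Ex/500-530 nm Em) imaged on Acumen; MG132 positive control.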
Further: nearly all actives have a fitted effect of over 65% in size.
Potency means the concentration at half of the fitted maximal effect.

Chain of DNA dC->dU-editing enzyme APOBEC-3F (Homo sapiens) (Q8IUX4 whole entry, looked up): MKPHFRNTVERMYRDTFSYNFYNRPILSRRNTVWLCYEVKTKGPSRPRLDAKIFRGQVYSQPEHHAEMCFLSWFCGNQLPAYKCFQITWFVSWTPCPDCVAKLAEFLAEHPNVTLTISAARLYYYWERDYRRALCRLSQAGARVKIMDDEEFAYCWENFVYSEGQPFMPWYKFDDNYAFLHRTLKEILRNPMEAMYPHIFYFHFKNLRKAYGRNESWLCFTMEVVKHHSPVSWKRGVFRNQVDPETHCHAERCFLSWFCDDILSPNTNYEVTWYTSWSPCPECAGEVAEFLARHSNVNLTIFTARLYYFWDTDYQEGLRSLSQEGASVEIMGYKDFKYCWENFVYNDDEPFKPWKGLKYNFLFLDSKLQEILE

Row | SMILES | Potency
1 | O=C(Nc1ccc(N2CCOCC2)cc1)c1cccc2ccccc12 | 15.8 µM (active)
2 | Cc1ccc(N/C(N)=N/c2nc(CSc3nnc(C)s3)cc(=O)[nH]2)c(C)c1 | 1.77 µM (active)
3 | CN(C)c1ccc(/C=C/c2cnnc3ccccc23)cc1 | 20.6 µM (active)
4 | CCCN1CCc2c(sc(NC(=O)c3ccc(S(=O)(=O)N(C)c4ccccc4)cc3)c2C(N)=O)C1 | 23.1 µM (active)
5 | COc1cccc(C(=O)N/N=C/C(Br)=C/c2ccccc2)c1 | 2.8 µM (active)
6 | O=C(N/N=C/c1ccc(-c2ccc([N+](=O)[O-])cc2)o1)[C@H]1C[C@@H]1c1ccccc1 | inactive
7 | COc1ccc(NC(=O)c2sc3nc(-c4ccc(OC)cc4)cc(C(F)(F)F)c3c2N)cc1 | 7.31 µM (active)
8 | CCOCCC(=O)Nc1ccc2c(c1)c(=O)n(C)n2C/C=C/c1ccccc1 | 15.8 µM (active)
9 | COC(=O)c1ccc(NC(=O)CC2Nc3cc(C)c(C)cc3NC2=O)cc1 (centres undefined) | 9.2 µM (active)
10 | CCC(C)Sc1ccc(-c2nc3cc(C)ccn3c2NC2CCCCC2)cc1 (centres undefined) | inactive
11 | Cc1ccc(S(=O)c2ccc([N+](=O)[O-])c3nonc23)cc1 (centres undefined) | inactive
12 | CCN(CC)c1ccc(/C=C2\C(=N)N3N=C(CC(=O)N4CCOCC4)SC3=NC2=O)cc1 | 0.0353 µM (active)
13 | CCN(CC)C(=O)Cn1c(C)c(/C=C/c2cc[n+](C)cc2)c2ccccc21 | 7.9 µM (active)
14 | Cn1c(=O)c2cc(NC(=O)Cc3cccc4ccccc34)ccc2n1-c1ccccc1 | 7.04 µM (active)
15 | C=CCSc1nnc(C)c(/C=C/Nc2ccc(Cl)cc2)n1 | 18.4 µM (active)
16 | Cc1ccc2nsnc2c1NC(=O)c1ccc(-c2cc(Cl)ccc2Cl)o1 | 14 µM (active)
17 | N#CCSc1ccccc1NC(=O)CN1C(=O)C2CC=CCC2C1=O (centres undefined) | 14 µM (active)
18 | CCN(CC)c1ccc(/C=C/c2ccncc2)cc1 | 13 µM (active)
19 | CCN(CC)c1nc2cc(OC)ccc2cc1C#N | inactive
20 | Cc1cc(N/N=C/c2ccc(O)cc2O)nc(-n2nc(C)cc2C)n1 | inactive
21 | CC(C)CC(=O)NC(=S)N(Cc1ccccc1)Cc1ccccc1 | inactive
22 | C=C(C(=O)c1ccccc1)C(C(=C)C(=O)c1ccccc1)c1ccc(OC)cc1 | 3.96 µM (active)
23 | CC1CCN(C(=O)C(C)Sc2nc(-c3ccccc3)cc(C(F)(F)F)n2)CC1 (centres undefined) | inactive
24 | COCCN1C(=O)/C(=C/c2ccc(N3CCCC3)cc2C)SC1=S | 2.91 µM (active)
25 | CN(C)c1ccc(/C=C2\NC(=S)N(Cc3ccccc3)C2=O)cc1 | 2.23 µM (active)
26 | CC(=O)Oc1ccc(N2C(=O)c3cccc4c([N+](=O)[O-])ccc(c34)C2=O)cc1 | inactive
27 | CCc1ccc2nc(N(CCCN(C)C)C(=O)c3ccc(S(=O)(=O)N(C)C4CCCCC4)cc3)sc2c1 | inactive
28 | COCCNC(=S)N/N=C(\C)c1ccc(OC(F)F)cc1 | inactive
29 | CCN1C(=O)/C(=C2/Sc3ccc(OC)cc3N2C)SC1=Nc1cccc(O)c1 | 17.7 µM (active)
